Data taken from PubChem BioAssay (NCI).
Compounds without any hit were thinned out: in the full panel of roughly 79,000, 15% have a hit. A number with no mark means an inactive call. The source made the active and inactive calls. Cut-off read from the data, not from the text of the source: active = growth inhibition above about 70%; inactive = the rest.

Experiments:
[1] = NCI Yeast Anticancer Drug Screen. Data for the rad50 strain (AID 155);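 note: 0% = growth of vehicle-only cultures of the same strain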; conditions: S. cerevisiae rad50 strain growth inhibition, hits give high values
Summary of the method: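 Growth of the mutant yeast was measured after compound exposure and referenced to vehicle-treated cultures.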

[2] = NCI Yeast Anticancer Drug Screen. Data for the mec2-1 strain (AID 157); conditions: S. cerevisiae mec2-1 strain, hits give high values
Summary of the method: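 Test agents were screened against the mec2-1 yeast strain, with defined DNA repair or cell cycle alteration. Growth was scored as inhibition against vehicle-only controls.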

[3] = NCI Yeast Anticancer Drug Screen. Data for the sgs1 mgt1 strain (AID 161);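 note: 0% = growth of cultures given vehicle only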; conditions: S. cerevisiae sgs1 mgt1 strain, hits give high values
Summary of the method: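 Test agents were incubated with a DNA-repair-mutant yeast strain. Growth was then read and compared against vehicle-treated controls.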

[4] = NCI Yeast Anticancer Drug Screen. Data for the cln2 rad14 strain (AID 165);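 note: 0% = growth equal to vehicle treated cultures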; conditions: S. cerevisiae cln2 rad14 strain, hits give high values
Summary of the method: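 Growth of compound-exposed yeast (cln2 rad14 genotype) measured and expressed as inhibition relative to vehicle.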

[5] = NCI Yeast Anticancer Drug Screen. Data for the bub3 strain (AID 167); conditions: S. cerevisiae bub3 mutant strain, hits give high values
Summary of the method: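 Whole-cell yeast assay. The mutant strain was incubated with compounds, and growth inhibition was determined by comparison with vehicle-treated cells.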

[6] = NCI Yeast Anticancer Drug Screen. Data for the mlh1 rad18 strain (AID 175); conditions: S. cerevisiae mlh1 rad18 strain growth inhibition, hits give high values
Summary of the method: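 In this whole-cell yeast screen, a strain with altered DNA damage repair is challenged with compound, and its growth is measured against matched vehicle-treated controls.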

[7] = at 5.0 µM (retest, dose inferred, filed as 0.5)
[8] = at 50.0 µM (retest, dose inferred, filed as 5.0)

COc1ccc2nc3cc(Cl)ccc3c(Nc3nccs3)c2c1
growth inhibition [1, 7]: 14%
growth inhibition [1, 8]: 90% (active)
growth inhibition ([1]; at 50.0 µM): 95.1% (active)
growth inhibition [2, 7]: 12%
growth inhibition [2, 8]: 93% (active)
growth inhibition ([2]; at 50.0 µM): 70% (active)
growth inhibition [3, 7]: 13%
growth inhibition [3, 8]: 90% (active)
growth inhibition ([3]; at 50.0 µM): 94.4% (active)
growth inhibition [4, 7]: 9%
growth inhibition [4, 8]: 87% (active)
growth inhibition ([4]; at 50.0 µM): 58.5%
growth inhibition [5, 7]: 6%
growth inhibition [5, 8]: 96% (active)
growth inhibition ([5]; at 50.0 µM): 94.5% (active)
growth inhibition [6, 7]: 6%
growth inhibition [6, 8]: 94% (active)
growth inhibition ([6]; at 50.0 µM): 88.2% (active)

COc1ccc2nc3cc(Cl)ccc3c(NCCCN(Cc3cc(OC)c(OC)c(OC)c3)Cc3cc(OC)c(OC)c(OC)c3)c2c1
growth inhibition [1, 7]: 45%
growth inhibition [1, 8]: 72% (active)
growth inhibition ([1]; at 50.0 µM): 62.4%
growth inhibition [2, 7]: 29%
growth inhibition [2, 8]: 58%
growth inhibition ([2]; at 50.0 µM): 34.6%
growth inhibition [3, 7]: 38%
growth inhibition [3, 8]: 62%
growth inhibition ([3]; at 50.0 µM): 45.6%
growth inhibition [4, 7]: 32%
growth inhibition [4, 8]: 43%
growth inhibition ([4]; at 50.0 µM): 33.4%
growth inhibition [5, 7]: 37%
growth inhibition [5, 8]: 83% (active)
growth inhibition ([5]; at 50.0 µM): 56.6%
growth inhibition [6, 7]: 48%
growth inhibition [6, 8]: 80% (active)
growth inhibition ([6]; at 50.0 µM): 73.5% (active)

COC(=O)C1=C(C)NC(c2ccc(OC)cc2OC)C(C(=O)OC)=C1C (stereo not given)
growth inhibition [1, 7]: 4%
growth inhibition [1, 8]: 21%
growth inhibition ([1]; at 50.0 µM): 68.7%
growth inhibition [2, 7]: 3%
growth inhibition [2, 8]: 11%
growth inhibition ([2]; at 50.0 µM): 25.6%
growth inhibition [3, 7]: 1%
growth inhibition [3, 8]: 14%
growth inhibition ([3]; at 50.0 µM): 76.8% (active)
growth inhibition [4, 7]: -3%
growth inhibition [4, 8]: 4%
growth inhibition ([4]; at 50.0 µM): 25.6%
growth inhibition [5, 7]: 1%
growth inhibition [5, 8]: 16%
growth inhibition ([5]; at 50.0 µM): 49.7%
growth inhibition [6, 7]: -1%
growth inhibition [6, 8]: 24%
growth inhibition ([6]; at 50.0 µM): 58%

Cc1c(N=Nc2ccc(Br)cc2)c(-c2ccccc2)nn1C(N)=S
growth inhibition [1, 7]: -2%
growth inhibition [1, 8]: 93% (active)
growth inhibition ([1]; at 50.0 µM): 97.7% (active)
growth inhibition [2, 7]: 1%
growth inhibition [2, 8]: 97% (active)
growth inhibition ([2]; at 50.0 µM): 97.5% (active)
growth inhibition [3, 7]: 7%
growth inhibition [3, 8]: 97% (active)
growth inhibition ([3]; at 50.0 µM): 98% (active)
growth inhibition [4, 7]: -4%
growth inhibition [4, 8]: 94% (active)
growth inhibition ([4]; at 50.0 µM): 95.4% (active)
growth inhibition [5, 7]: 7%
growth inhibition [5, 8]: 95% (active)
growth inhibition ([5]; at 50.0 µM): 96.5% (active)
growth inhibition [6, 7]: 0%
growth inhibition [6, 8]: 97% (active)
growth inhibition ([6]; at 50.0 µM): 97.7% (active)

O=C(OCc1ccccc1)c1ccccc1Cl
growth inhibition [1, 7]: 3%
growth inhibition [1, 8]: 21%
growth inhibition ([1]; at 50.0 µM): 50.4%
growth inhibition [2, 7]: -3%
growth inhibition [2, 8]: 0%
growth inhibition ([2]; at 50.0 µM): 14.1%
growth inhibition [3, 7]: 2%
growth inhibition [3, 8]: 14%
growth inhibition ([3]; at 50.0 µM): 40.2%
growth inhibition [4, 7]: 4%
growth inhibition [4, 8]: -11%
growth inhibition ([4]; at 50.0 µM): -18.6%
growth inhibition [5, 7]: 10%
growth inhibition [5, 8]: 19%
growth inhibition ([5]; at 50.0 µM): 30.9%
growth inhibition [6, 7]: 3%
growth inhibition [6, 8]: 14%
growth inhibition ([6]; at 50.0 µM): 82.8% (active)
